The panel holds about 79,000 compounds, 15% with a hit somewhere; the sample as a whole holds those more often. Unmarked numbers belong to inactive results. Active and inactive are the calls of the source. Cut-off read from the data, not from the text of the source: active = growth inhibition above about 70%; inactive = the rest.

A short description of the experiment: NCI Yeast Anticancer Drug Screen. Data for the rad14 strain (AID 159).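 Note: 0% = growth of vehicle-treated control cultures.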 The following applies: S. cerevisiae rad14 strain growth inhibition, hits give high values. The method, then:
Growth inhibition of yeast strains with defined genetic alterations is measured as a screen for potential anti-cancer activity. Selected strains with alterations in DNA damage repair or cell cycle control were exposed to compounds and growth inhibition was measured relative to vehicle treated controls. The strain used in this assay is rad14

`CCC(=O)C1=C(O)c2cc(OC)ccc2CC1C(=O)OC` (stereo not given): the growth inhibition is 2% (at 1.2 µM); 6% (at 3.7 µM); 11% (at 11.0 µM); 19% (at 33.0 µM); 35% (at 100.0 µM).

As to `COc1ccc2nc3cccc([N+](=O)[O-])c3c(NCCNCCO)c2c1`, the growth inhibition (at 1.2 µM) was 90% (active); the growth inhibition (at 3.7 µM) is 97% (active); the growth inhibition (at 11.0 µM) is 99% (active); the growth inhibition (at 33.0 µM) is 99% (active); the growth inhibition (at 100.0 µM) was 98% (active).

Take `CC(/C=C/c1ccc([N+](=O)[O-])o1)=N/N1CC(CN2CCOCC2)OC1=O` (stereo not given): the growth inhibition was 4% (at 1.2 µM); 10% (at 3.7 µM); 55% (at 11.0 µM); 90% (active) (at 33.0 µM); 99% (active) (at 100.0 µM).

With `O=S(=O)(c1cccc(C(F)(F)F)c1)N1c2ccccc2-n2cccc2C1c1cccnc1` (stereo not given), the growth inhibition is -51% (at 1.2 µM); -17% (at 3.7 µM); 73% (active) (at 11.0 µM); 94% (active) (at 33.0 µM); 89% (active) (at 100.0 µM).

As for `CCOP(=O)(OCC)/C(C#N)=C\c1cccc2ccccc12`, the growth inhibition (at 1.2 µM) was -8%; the growth inhibition (at 3.7 µM) is -13%; the growth inhibition (at 11.0 µM) is -25%; the growth inhibition (at 33.0 µM) is 87% (active); the growth inhibition (at 100.0 µM) is 97% (active).

Take `Nc1cc2ccccc2cc1N`: the growth inhibition is, setting by setting: (at 1.2 µM) -15%; (at 3.7 µM) -17%; (at 11.0 µM) -13%; (at 33.0 µM) -16%; (at 100.0 µM) 6%.

Take `COC(=O)C1CCCCC1C(=O)Nc1ccccc1` (stereo not given): the growth inhibition by setting is: (at 1.2 µM) -2%; (at 3.7 µM) -3%; (at 11.0 µM) -2%; (at 33.0 µM) -1%; (at 100.0 µM) -3%.

With `CC(C)OC(=O)NNc1cccc(Cl)c1`, the growth inhibition runs as follows: (at 1.2 µM) 4%; (at 3.7 µM) 12%; (at 11.0 µM) 76% (active); (at 33.0 µM) 98% (active); (at 100.0 µM) 98% (active).
